# Compound activity from PubChem BioAssay.
# D2 ag-1 = activates the human D2 dopamine receptor; DiscoveRx PathHunter D2 beta-arrestin, luminescence, 90 min; 100% = 57 uM dopamine signal; activation, % (concentration not given with the values); hit rate 0.084% among 360,000; in the data active = activation above about 40%; inconclusive = between about 15% and that limit
# Target sequence (P14416 whole entry, looked up): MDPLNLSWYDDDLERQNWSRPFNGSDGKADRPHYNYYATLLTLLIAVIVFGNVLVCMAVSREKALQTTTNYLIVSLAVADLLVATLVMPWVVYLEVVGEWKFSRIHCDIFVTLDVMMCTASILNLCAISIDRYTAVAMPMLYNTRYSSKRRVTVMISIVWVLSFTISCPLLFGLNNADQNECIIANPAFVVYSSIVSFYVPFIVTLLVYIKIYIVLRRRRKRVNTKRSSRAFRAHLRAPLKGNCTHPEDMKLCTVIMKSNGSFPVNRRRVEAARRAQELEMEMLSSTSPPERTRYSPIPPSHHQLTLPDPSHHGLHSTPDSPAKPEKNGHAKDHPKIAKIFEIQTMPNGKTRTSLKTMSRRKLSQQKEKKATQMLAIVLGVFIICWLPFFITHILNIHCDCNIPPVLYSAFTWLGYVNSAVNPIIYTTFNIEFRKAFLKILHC
#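 DiscoveRx PathHunter D2 beta-arrestin cells (2,100/well) attached overnight, then compound-stimulated 90 min at 37 C in HBSS/10 mM HEPES/0.1% Tween-20 buffer; beta-galactosidase complementation read by luminescence after 1 h at ambient temperature. Dopamine 57 uM final (EC100) as control.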
# D2 PAM-1 = potentiates the human D2 dopamine receptor allosterically; P14416; hit rate 0.23% among 360,000; DiscoveRx D2 beta-arrestin cells, luminescence, 90 min; 100% = 57 uM dopamine signal; potentiation, % (test concentration not listed); AID 624464; in the data active = potentiation above about 50%; inconclusive = mostly about 30% to 49%
#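 PathHunter D2 cells, attached overnight at 37 deg C, received compound in DMSO plus dopamine at EC20 (50 nM final) for 90 min at 37 deg C. Beta-arrestin recruitment was read as luminescence after 1 h with detection reagent at ambient temperature.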
# D2 PAM-2 = positively modulates the human D2 dopamine receptor allosterically. HEK293 T-REx D2, calcium flux, EC20 dopamine potentiation. potentiation, % at 10 µM. hit rate 0.34% among 340,000;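 active = potentiation over 3 SD above the plate norm, cut at about 30% in these data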; note: 0% is about no effect
#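 Potentiation of an EC20 dopamine calcium response measured kinetically over 180 s, after a preceding 180 s compound-only read flagging agonists. Cells: inducible Hek293 Trex D2 line, 4000/well, cultured overnight at 30 C before dye loading.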
# D2 ag-2 = activates the human D2 dopamine receptor; activation, % at 2 µM; HEK293 T-REx D2 cells, calcium flux agonist mode; P14416; hit rate 0.53% among 340,000;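 active = activation over 3 SD above normal in the single-dose calcium agonist read, cut at about 30% in these data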; note: 0% is about no effect
#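 Calcium-flux readout, 1 cycle/sec over 180 s following compound pin transfer, in inducible HEK293 Trex D2 cells (force-coupled); dopamine controls included. Positive calcium responses during this window marked compounds as potential agonists.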
# D2 antagonist = antagonists of human D2 dopamine receptor; HEK293 TREx D2 cells, calcium flux, dopamine EC80; inhibition, % at 10 µM; hit rate 2% among 340,000; AID 485344; in the data active = inhibition above about 30%; inactive = below that, where a call was filed; note: 0% is about no effect
#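 Inhibition of EC80 dopamine-driven calcium flux, recorded kinetically, defines activity here; cells are a tetracycline-induced HEK293 T-REx line expressing force-coupled D2.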
# * = called active by the depositor; ? = inconclusive; / = not tested or not shown. Shown are actives, neighbours in structure and some others; about 2.4% of the full set was active somewhere.
SMILES,D2 ag-1,D2 PAM-1,D2 PAM-2,D2 ag-2,D2 antagonist
Cc1ccc(CN2C3CCCC2CC(NC(=O)Nc2cccc(F)c2)C3)cc1 (stereo unspecified),-2,-26,-28,1,75*
COc1cc2ccc(=O)oc2c2ccoc12,0,-36,2,0,-31
CCNC(=O)NC(=O)C(C)OC(=O)c1c(C)nn(Cc2ccccc2Cl)c1Cl (stereo unspecified),0,-10,-5,-1,5
CNCCc1c[nH]c2ccccc12,5,-20,-7,11,16
CCCN1CCc2cc(O)cc3c2[C@H]1Cc1ccc(O)c(O)c1-3,241*,129*,/,/,/
COC(=O)C1=C(c2ccc(-c3ccccc3)c(F)c2)C[C@@H]2CC[C@H]1N2C(=O)NC1Cc2ccccc2C1,-8,-16,-11,1,38*
C[C@@H]1C[C@H]2OC(=O)C3(CO3)[C@H]2[C@H](O)[C@]2(C)C(=O)C3OC3[C@@H]12 (stereo partly specified),/,/,15,0,41*
COc1ccc(-n2nnnc2C(CCc2ccccc2)N2CCC(n3c(=O)[nH]c4ccccc43)CC2)cc1 (stereo unspecified),?,27,/,/,/
CC(=O)N1CCC2(CC1)CC(=O)c1cc(OCC(=O)N3CCC4(CC3)OCCO4)ccc1O2,2,2,31*,0,0
c1ccc2cc(CC3=NCCN3)ccc2c1,1,-7,6,12,-16
CCN1C(=O)NC(=O)/C(=C/c2cc(C)n(-c3sc(C)c(C)c3C#N)c2C)C1=O,0,11,44*,-2,-24
COCc1cc(OC(=O)N(C)C)nc(-c2ccccc2)n1,-3,-1,3,1,-6
CCCCCCN1CCN(c2ccc(Cl)cc2)CC1,5,-23,-27,0,51*
CSc1ncc(/C=C2/C(=O)NC(=O)N(c3ccc(Cl)cc3)C2=O)cn1,1,2,/,0,3
CN1C(C(=O)N2CCC3(CC2)OCCO3)=CC(c2ccc(F)cc2)=NS1(=O)=O,-2,-6,5,0,3
CCN(CC)CCSc1nc2ccccc2c(=O)n1-c1ccc(Cl)cc1,/,/,0,-4,/
CCCCn1nnnc1C(C1CC1)N1CCC(n2c(=O)[nH]c3ccccc32)CC1 (stereo unspecified),12,2,/,/,/
CC1CN1P(=O)(Oc1ccccc1)N1CC1C (stereo unspecified),1,5,/,/,/
COc1ccc(CN2CCCC(C(=O)c3sccc3C)C2)cc1O (stereo unspecified),5,-8,-17,0,41*
CCN(CC)CC(O)c1ccc(C2CCCC2)cc1 (stereo unspecified),-2,-2,3,0,-4
CCN1/C(=C/C=C/C2=[N+](CC)c3ccccc3C2(C)C)C(C)(C)c2ccccc21,-5,-50,/,/,/
C[C@@H]1C(=O)O[C@@H]2[C@H](O)C34[C@@H]5OC(=O)C3(O[C@H]3OC(=O)[C@H](O)C34[C@H](C(C)(C)C)[C@H]5O)[C@@]12O (stereo partly specified),-2,-8,-6,0,37*
CC(C)[C@H]1C(=O)N2CCC[C@H]2[C@]2(O)O[C@](NC(=O)[C@@H]3C=C4c5cccc6[nH]cc(c56)C[C@H]4N(C)C3)(C(C)C)C(=O)N12,80*,66*,-31,84*,88*
CN1C(=O)CN=C(c2ccc[nH]2)c2cc(Cl)ccc21 (tested in a mixture with another compound),-2,-7,/,/,/
C=CCN1Cc2ccccc2-n2nncc2C1,-5,-5,/,/,/
SMILES,D2 ag-1,D2 PAM-1,D2 PAM-2,D2 ag-2,D2 antagonist
C#CC1(O)CCC2C3CCC4=C/C(=N/OCC(=O)NCC(=O)NC(C(=O)O)C(C)C)CC[C@]4(C)C3CC[C@@]21C (stereo partly specified),1,-5,-9,1,60*
COC(=O)C1=C(c2ccc(F)cc2OCc2ccccc2)C[C@@H]2CC[C@H]1N2C(=O)NC1CCN(Cc2ccccc2)CC1,-4,-17,-19,0,26
C=CCn1c(O)c(C(C)=NCCN2CCOCC2)c(=O)[nH]c1=O,1,-3,-5,1,39*
C=Cc1cc(OC)c2c(c1)c(=O)oc1c2cc(OC)c2c(O)ccc(C3OC(C)C(O)C(C)(O)C3O)c21 (stereo unspecified),1,4,/,/,/
O=[N+]([O-])c1cccc(CN2CCN(Cc3ccc(Cl)cc3)CC2)c1,-3,-21,-19,0,50*
COc1ccc(CCN)cc1O,4,-17,/,/,/
CC(C)[C@@]1(NC(=O)[C@@H]2C=C3c4cccc5[nH]cc(c45)C[C@H]3N(C)C2)O[C@@]2(O)[C@@H]3CCCN3C(=O)[C@H](Cc3ccccc3)N2C1=O,/,/,-29,64*,80*
CC(C)N1CCOC(c2ccc(O)c(O)c2)C1 (stereo unspecified),83*,60*,/,/,/
CCC(C)NC(=O)CCC(=O)OC1O[C@H]2OC3(C)CC[C@H]4[C@H](C)CCC(C1C)C24OO3 (stereo partly specified),57*,24,7,0,-31
O=C(C[N+]12CCC(CC1)C(OC(=O)c1ccccc1)C2)c1ccc([N+](=O)[O-])cc1 (stereo unspecified),0,-2,4,-1,33*
Cc1[nH]c2ccccc2c1CCCNC1CCCCC1,-8,-30,-26,1,39*
CN1CCN(c2ccc([N+](=O)[O-])c(NCc3ccco3)c2)CC1,-2,-43,-18,-1,53*
CCNc1cc(N2CCNCC2)ccc1[N+](=O)[O-],/,/,-8,0,35*
N#Cc1c(Br)n(C2OC(CO)C(O)C2O)c2ncnc(N)c12 (stereo unspecified),70*,?,/,/,/
CCOC(=O)CC1=C(C(=O)OCC)C2(C(=O)Nc3ccccc32)C(C#N)=C(N)O1 (stereo unspecified),12,75*,-6,0,10
CCC12CN3CC(CC)(CN(C1)C3c1c(C)[nH]c(=O)[nH]c1=O)C2=O (stereo unspecified),/,/,5,0,/
CN1/C(=C\C=Nc2ccccc2)C(C)(C)c2ccccc21,3,-8,-2,1,-4
CCC1(c2cccc(O)c2)CCCCN(C)C1 (stereo unspecified),-2,-3,-9,1,39*
Cc1ccccc1-n1nc(C)c2c1NC(=O)CSC2c1ccccc1C(F)(F)F (stereo unspecified),/,/,-1,-1,/
N#CC1c2ccccc2-n2nncc2CN1S(=O)(=O)c1cc(Cl)cc(Cl)c1 (stereo unspecified),1,-6,/,/,/
CCN1CCN(Cc2cc(C(C)(C)C)c(O)c(C(C)(C)C)c2)CC1,/,/,-23,-1,46*
